Measurements: ChEMBL document CHEMBL3988442, “University of Dundee, Small-Polar-MMV Screening Library” (2021)
About 1,000 (1.4%) of roughly 69,000 compounds showed an effect of 50% or more. This is one part of a sample in which strong results are shown more often than they occur.

System: Leishmania donovani
Assay: Leishmania intramacrophage assay
Type: functional, organism-based
Parameters: scale not given: in the data most compounds retested in dose-response had high values

Row | Structure (SMILES) | Percent Effect (30.3 µM, […]) [%] | Percent Effect (30 µM, 30.03 µM) [%]
1 | CCOCCC(=O)NC(Cc1ccc(C)cc1)c1ccccn1 (centres undefined) | 16.59 | –
2 | COc1ccccc1-c1ccccc1CC1(C(=O)O)CCNCC1 | -31.14 | –
3 | COc1cccc(OC)c1C(=O)N1C[C@@H](CN(C)C)[C@@H](CO)C1 | -22.82 | –
4 | FC1(F)CCN(Cc2cccnc2)CC12CCN(c1ccccc1)C2.O=C(O)C(F)(F)F.O=C(O)C(F)(F)F.O=C(O)C(F)(F)F (centres undefined) | 99.13 | –
5 | COc1ccnc(N2CCN(C(=O)c3csc(C4CC4)n3)CC2)n1 | – | 15.31
6 | CNS(=O)(=O)c1ccc(CNC(=O)N(C)CC(C)C)cc1 | 72.03 | –
7 | O=C1CCC(=O)N1CCN1CCC(=Cc2ccccc2)CC1 | 5.63 | –
8 | CO[C@H]1CCN(C(=O)c2cc(C)on2)C[C@@H]1Cc1ccccc1 | -10.42 | –
9 | Cc1csc(CCCNC(=O)NC2CC(=O)N(C(C)(C)C)C2)n1 (centres undefined) | 22.59 | –
10 | CCN1CCCC(O)(CNCc2ccncc2)C1 (centres undefined) | -12.57 | –
11 | O=C(CN(Cc1cccc(F)c1)CC1CCCO1)N1CCCC1 (centres undefined) | -8.596 | –
12 | Cc1nc(COC(=O)c2cccc3c2OCCO3)cs1 | -13.85 | –
13 | O=C(CO)N1CCC(c2ccnc(Nc3cc(C(F)(F)F)ccn3)n2)C1 (centres undefined) | 30.85 | –
14 | CN(C)CCn1cc(NC(=O)NC(C)(C)c2nccs2)cn1 | 7.741 | –
15 | Cc1nc(COC(=O)c2cccc3c2OCCO3)no1 | 59.03 | –
16 | COc1cccc(Nc2nc(C3CCNCC3)c3ccccn23)c1.Cl | -2.973 | –
17 | O=c1[nH]ncc(NCCOc2ccc3c(c2)CCC3)c1Cl | 53.95 | –
18 | Cc1ccsc1CNCCCOc1ccccn1 | -17.78 | –
19 | O=C(O)C(F)(F)F.O=C(c1ccnnc1)N1CCN2C[C@H](Oc3cccc(F)c3)C[C@H]2C1 | – | 5.462
20 | CCCc1nnnn1Cc1cn2c(C)cccc2n1 | 19.02 | –
21 | Cc1nn(C)c(N2CCOCC2)c1CNC1CCS(=O)(=O)C1 (centres undefined) | 15.34 | –
22 | CS(=O)(=O)N1CCC[C@]2(C[C@@H](Oc3ncccc3F)CO2)C1.O=C(O)C(F)(F)F | – | 22.25
23 | CCN(CC)C(=O)c1ccn(COc2ccccc2)n1 | – | 25.56
24 | O=S(=O)(c1ccccc1)N1CCC2(CCCN2Cc2ccccc2Cl)C1 (centres undefined) | 52.23 | –
25 | CC(OCc1ccccc1)C(=O)NC1CCN(CC(N)=O)CC1 (centres undefined) | 21.11 | –

Row | Structure (SMILES) | Percent Effect (30.3 µM, […]) [%] | Percent Effect (30 µM, 30.03 µM) [%]
26 | O=C(O)C(F)(F)F.O=C(c1ncccn1)N1CCC[C@]2(C[C@@H](Oc3ncccc3F)CO2)C1 | -9.266 | –
27 | O=C(c1cocn1)N1CCC[C@]2(C[C@@H](OCC3CC3)CO2)C1 | 14.29 | –
28 | CCOCCC(=O)N(C)CC1Cc2ccccc2CN1C (centres undefined) | 29.01 | –
29 | Cc1nc(COC(=O)c2cccnc2C)no1 | 42.97 | –
30 | Cc1ccccc1CC(=O)N(C)C1CCCC1 | – | -4.753
31 | COCCCNC(=O)COc1ccccc1C(F)(F)F | 6.767 | –
32 | COc1cccc(Nc2nc(N3CCCC3)nc3c2CNCC3)c1.Cl | 98.87 | –
33 | CCCc1noc(C2CC(=O)N(Cc3ccccc3)C2)n1 (centres undefined) | 62.8 | –
34 | O=C(c1cccnc1O)N1CCCN(c2cccnn2)CC1 | 3.038 | –
35 | Cc1noc(C)c1CN1C(=O)[C@H]2CC[C@@H]1CN(Cc1ccc(Cl)cc1)C2 | 25.74 | –
36 | CCc1cc(N2CCC(NCCc3nc(C)c(C)s3)CC2)nc(C)n1 | 22.72 | –
37 | O=C1CC[C@H](C(=O)N(CCc2ccccc2)C2CCOC2)N1 (some centres undefined) | 6.545 | –
38 | Nc1cc(N2CCCC(COc3ccc(F)cc3)C2)ncn1 (centres undefined) | 1.04 | –
39 | Cn1ccnc1CN1CCC(F)(F)C2(CCN(c3cnccn3)C2)C1.O=C(O)C(F)(F)F (centres undefined) | -10.04 | –
40 | COc1ccccc1N1CC(NC(=O)Cn2cc(C)nn2)CC1=O (centres undefined) | 4.572 | –
41 | Cc1ccc2c(n1)N(CCN(C)C)CCN(C(=O)c1cscn1)C2.O=C(O)C(F)(F)F.O=C(O)C(F)(F)F | 4.389 | –
42 | Cc1cc(C)n(CC(C)Nc2ncnc3c2CCNC3)n1 (centres undefined) | -4.806 | –
43 | Cc1nc(C(C)Nc2ncnc3c2CCNCC3)c(C)s1 (centres undefined) | 9.224 | –
44 | Cc1ccc2c(n1)N(CCN(C)C)CCN(C(=O)c1cccs1)C2.O=C(O)C(F)(F)F.O=C(O)C(F)(F)F | 50.31 | –
45 | Cc1ccc(-c2cc(CNc3ncnc4c3CCNCC4)no2)cc1 | 97.6 | –
46 | Cc1ccsc1CN1CC2(CCN(C(=O)C3CC3)CC2)CC1C(=O)O (centres undefined) | 49 | –
47 | CCO[C@H]1CO[C@@]2(CCCN(Cc3nc(C)cs3)C2)C1.O=C(O)C(F)(F)F | – | 20.53
48 | COCCN(Cc1ccccc1Cl)c1nc(CCN)nc2ccccc12 | 98.78 | –
49 | COc1ccc(CN2C[C@@H](CN(C)C)[C@@H](CO)C2)c(Cl)c1OC | 52.59 | –
